The values below come from the supplement of paper PMC10338343.

± gives the standard deviation. Whole data set: some 3,700 sequences, median “pre-steady-state target cleavage rate” near 0.02, cut for the highest 2% near 0.23. The entries come from a sample that favours the highest values as a whole.

For this test, the system named is MILI (PIWIL2) piRISC loaded with Kctd7 piRNA (26 nt). Description: pre-steady-state target cleavage rate (min^-1); MIWI and MILI are mouse PIWI proteins and EfPiwi is from a freshwater sponge; tags in brackets are library labels; higher = faster piRNA-guided slicing of the target. The settings on record: guide: Kctd7 piRNA 5'p-UGUUAAUCUCUCAGAGAAGGUGACAG; auxiliary factor: 500 nM mouse GTSF1. The procedure: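 Cleave-'n-Seq: a library of target RNAs (target site embedded in constant flanks, ACAGCATTCCGCGTTAGTGATATCCG... 5' flank; DNA-blocked outside the site) at 0.1 nM was incubated with 1 nM active mouse MILI or MIWI piRISC (synthetic 5'-monophosphorylated piRNA guide) with or without 500 nM mouse GTSF1 at 33 °C for 1 min to 16 h. Uncleaved targets were sequenced and normalised to non-target controls, and the pooled three trials were fitted to a burst-and-steady-state model to give the pre-steady-state cleavage rate (min^-1; k3 is constrained to at most 1e-4). Sequence is the target site only; target names encode pairing extent (gX:gY) and contiguous / 1-mismatch / 2-mismatch / bulge geometry. Fits with R² ≤ 0 are excluded.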
For the sequence UAGUGUGUCAGCUUCUGUGAGAGAUUAACA, the “pre-steady-state target cleavage rate” value turned out to be 0.129 ± 0.013.

As for UAGUGUGUCACCUUCUCUGAGAGAUUACCA, the “pre-steady-state target cleavage rate” value was found to be 0.197 ± 0.037.

As for UAGUGAGUCACCUUCUCUGAGAGAUAACA, the “pre-steady-state target cleavage rate” value turned out to be 0.107 ± 0.038.

Consider UAGUGUGUCACCCUUCUCUGAGAGAUUAACA, for which the “pre-steady-state target cleavage rate” value stood at 0.104 ± 0.016.

As to UAGUCUGUCACCUUCUCUGAGAGAUCUAACA, the “pre-steady-state target cleavage rate” value was 0.258 ± 0.054.

In the case of UAGUGAGUCACCUUCACUGACAGAUUAACA, the “pre-steady-state target cleavage rate” value was 0.0411 ± 0.013.

As for UAGUGAGUCACCUUCUGCUGAGAGAUUAACA, the “pre-steady-state target cleavage rate” value was determined as 0.264 ± 0.058.

For the sequence “UAGUGACACACCUUCUCUGAGAGAUUAACA [g2:g22:cont:t1A]”, the “pre-steady-state target cleavage rate” value worked out at 0.178 ± 0.01.

Consider UAGUGACAGUCCGUCUCUGAGAGAUUAACA, for which the “pre-steady-state target cleavage rate” value was 0.0557 ± 0.0066.

For UAGUCUGUCACCUUGCUCUGAGAGAUUAACA, the “pre-steady-state target cleavage rate” value amounted to 0.299 ± 0.059.

As for UAGUGAGUCACCUUCUCUGAGAGUUUUACA, the “pre-steady-state target cleavage rate” value was 0.257 ± 0.078.

As for UAGUGUGUCACCUUCUCUGAGAAAUUAACA, the “pre-steady-state target cleavage rate” value worked out at 0.112 ± 0.019.

Regarding UAGUGACUCUCCUUCUGUGAGAGAUUAACA, the “pre-steady-state target cleavage rate” value was determined as 0.0558 ± 0.01.

Turning to UAGUGAGUGACCUUCUCUGAGAGAUAAACA, the “pre-steady-state target cleavage rate” value was 0.0814 ± 0.021.

With UAGUGACUCACCUUCUCUGAGAGUUUAACA, the “pre-steady-state target cleavage rate” value amounted to 0.118 ± 0.028.

Take UAGUGACAGUCCUUCUCUAAGAGAUUAACA: the “pre-steady-state target cleavage rate” value turned out to be 0.0523 ± 0.012.

Consider UAGUGACUCACCUUCUGUGAGAGUUUAACA, for which the “pre-steady-state target cleavage rate” value was found to be 0.0308 ± 0.01.

Turning to UAGUCACUCACCUUCUCUGAGAGAUUAACA, the “pre-steady-state target cleavage rate” value stood at 0.207 ± 0.0095.

As for “UAGUCUGUCACCUUCUCUGAGAGAUUAACG [g2:g26:cont:t1G]”, the “pre-steady-state target cleavage rate” value amounted to 0.196 ± 0.011.

As for UAGUGACUCACCUUCUCUGAGAGAUUAUGA, the “pre-steady-state target cleavage rate” value turned out to be 0.0729 ± 0.012.

Take UAGUCAUGUCACCUUCUCUGAGAGAUUAACA: the “pre-steady-state target cleavage rate” value came to 0.238 ± 0.023.

On to UAGUGUGUCACCUUCUCUGAGAGUUUAUGA, for which the “pre-steady-state target cleavage rate” value came out at 0.0769 ± 0.038.

As for UAGUGAGUCACCUUCUCCGAGAGAUUAACA, the “pre-steady-state target cleavage rate” value worked out at 0.394 ± 0.084.

UAGUGACAGUCCUUCUCUGAGAGAUUAACCA: the “pre-steady-state target cleavage rate” value amounted to 0.0785 ± 0.0063.

Consider UAGUGUGUCACCUUCUCAGAGACAUUAACA, for which the “pre-steady-state target cleavage rate” value amounted to 0.117 ± 0.025.

On to UAGUGACUCACCUUCUCUGAGAGAUUAUACA, for which the “pre-steady-state target cleavage rate” value stood at 0.114 ± 0.021.

Turning to UAGUCUGUCACCUUCUCUGAGAGAUUGACA, the “pre-steady-state target cleavage rate” value turned out to be 0.246 ± 0.044.

As for UAGUGACUCACCUUCUCUGAGAGAGUUAACA, the “pre-steady-state target cleavage rate” value stood at 0.118 ± 0.017.

UAGUGACACACCUUCUCUCUGAGAUUAACA: the “pre-steady-state target cleavage rate” value came to 0.00653 ± 0.0037.

Take UAGUCUGUCACCUUCUCUGAGAGUUAAACA: the “pre-steady-state target cleavage rate” value amounted to 0.328 ± 0.096.

Take UAGUGACUCACCUUCUCUGAGAGUUUUACA: the “pre-steady-state target cleavage rate” value was found to be 0.0214 ± 0.01.

Take UAGUGACUCACCUUCUCUGAGAGAUUUUCA: the “pre-steady-state target cleavage rate” value was determined as 0.0728 ± 0.019.

On to UAGUGUGUCACCUUCUCUGAGAGAUUUACA, for which the “pre-steady-state target cleavage rate” value was found to be 0.266 ± 0.047.

Take UAGUGACACACCAUCUCUGAGAGAUUAUGA: the “pre-steady-state target cleavage rate” value was 0.00752 ± 0.0041.

With UAGUCUGUCACCUUCUCUGAGAGCUUAACA, the “pre-steady-state target cleavage rate” value came out at 0.148 ± 0.016.

As for UAGUGAGUCACCUUCUCUGAGAGAUUAAACA, the “pre-steady-state target cleavage rate” value turned out to be 0.33 ± 0.049.

On to UAGUGAGUCACCUUGCUCUGAGAGAUUAACA, for which the “pre-steady-state target cleavage rate” value was found to be 0.351 ± 0.077.

Regarding UAGUGUGUCACCUUCUCUGAGAGAAUUAACA, the “pre-steady-state target cleavage rate” value came out at 0.277 ± 0.048.

Regarding UAGUGAGUCACCUUCUCUGAGAGGUUAACA, the “pre-steady-state target cleavage rate” value worked out at 0.142 ± 0.019.

On to UAGUGACCCACCUUCUCUGAGAGAUUAACA, for which the “pre-steady-state target cleavage rate” value was found to be 0.286 ± 0.039.

Regarding “UAGUCUGUCACCUUCUCUGAGAGAUUAACA [g2:g26:cont:t1A]”, the “pre-steady-state target cleavage rate” value is 0.22 ± 0.013.

With UAGUGUGUCACCUACACUGAGAGAUUAACA, the “pre-steady-state target cleavage rate” value is 0.15 ± 0.011.

Consider UAGUGACAGUGCUUCUCCGAGAGAUUAACA, for which the “pre-steady-state target cleavage rate” value was 0.0082 ± 0.0034.

Take “UAGUGAGUCACCUUCUCUGAGAGAUUAACG [g2:g24:cont:t1G]”: the “pre-steady-state target cleavage rate” value was determined as 0.284 ± 0.021.

“UAGUCUGUCACCUUCUCUGAGAGAUUAACC [g2:g26:cont:t1C]”: the “pre-steady-state target cleavage rate” value turned out to be 0.173 ± 0.013.

Turning to UAGUGUGUCACCUUCUUUGAGAGAUUAACA, the “pre-steady-state target cleavage rate” value amounted to 0.229 ± 0.016.

For the sequence UAGUGAGACACCUUCUCUGAGAGAUUAACA, the “pre-steady-state target cleavage rate” value worked out at 0.185 ± 0.011.

In the case of UAGUGUGUCACCUUUCUGAGAGAUUAACA, the “pre-steady-state target cleavage rate” value is 0.0596 ± 0.013.

As for UAGUGUGUCACCUUCUGUCAGAGAUUAACA, the “pre-steady-state target cleavage rate” value amounted to 0.039 ± 0.0051.

Regarding UAGUGACUCACCUUCUGUGAGAGAUUUUGA, the “pre-steady-state target cleavage rate” value is 0.00903 ± 0.0039.

UAGUGAGUACACCUUCUCUGAGAGAUUAACA: the “pre-steady-state target cleavage rate” value amounted to 0.237 ± 0.019.

In the case of UAGUGUGUCACCUUGCUCUGAGAGAUUAACA, the “pre-steady-state target cleavage rate” value worked out at 0.248 ± 0.061.

UAGUGACAGUGGAAGACUGACAGAUUUACA: the “pre-steady-state target cleavage rate” value is less than 0.0001.

With UAGUGAGUCACCUUCUCUGAGAGAUUAAUA, the “pre-steady-state target cleavage rate” value is 0.217 ± 0.03.

With UAGUGUGUCACCUUCUCUGAGAGAUUAACCA, the “pre-steady-state target cleavage rate” value is 0.236 ± 0.021.

Regarding UAGUCUGUCACCUUCUCUGAGAGUAAAACA, the “pre-steady-state target cleavage rate” value was found to be 0.0676 ± 0.024.

In the case of UAGUCUGUCAACCUUCUCUGAGAGAUUAACA, the “pre-steady-state target cleavage rate” value stood at 0.0716 ± 0.011.

UAGUCUGUCACCUGCUCUGAGAGAUUAACA: the “pre-steady-state target cleavage rate” value was determined as 0.175 ± 0.011.

Consider UAGUGAGUCACCUUCUCUCAGAGUUUAACA, for which the “pre-steady-state target cleavage rate” value was 0.0248 ± 0.0099.

For the sequence UAGUGUGUCACCUUCUCUGAGAGUUAACA, the “pre-steady-state target cleavage rate” value worked out at 0.194 ± 0.055.

For the sequence UAGUGACUCACCUUCUCUGAGAGAUUAAA, the “pre-steady-state target cleavage rate” value worked out at 0.13 ± 0.031.

Regarding UAGUGAGUCACCUUCUCUGAGGAGAUUAACA, the “pre-steady-state target cleavage rate” value worked out at 0.0247 ± 0.011.

Consider UAGUGACAGACCUUCUCUGAGAGAUUAGCA, for which the “pre-steady-state target cleavage rate” value stood at 0.0252 ± 0.013.

Regarding UAGUGUGUCACCUUCGUCUGAGAGAUUAACA, the “pre-steady-state target cleavage rate” value was determined as 0.088 ± 0.012.

Take UAGUGUGUCACCUUCUCUGAGAGAUGUAACA: the “pre-steady-state target cleavage rate” value was found to be 0.159 ± 0.029.

For the sequence UAGUGACUCACCUUGUCUGAGACAUUAACA, the “pre-steady-state target cleavage rate” value was 0.0647 ± 0.011.

With UAGUGAGUCACCUUCUCUGAGAGUUUAACA, the “pre-steady-state target cleavage rate” value was found to be 0.277 ± 0.061.

On to UAGUGAGUCACCAUCUCUGACAGAUUAACA, for which the “pre-steady-state target cleavage rate” value turned out to be 0.0409 ± 0.0068.

As for UAGUGUGUCACCUUUUCUGAGAGAUUAACA, the “pre-steady-state target cleavage rate” value came to 0.249 ± 0.02.

For the sequence UAGUGAGUCACCUUCUCUGAGAGAUAUACA, the “pre-steady-state target cleavage rate” value is 0.0915 ± 0.025.

With UAGUCUCUCACCUUGUCUGAGAGAUUAACA, the “pre-steady-state target cleavage rate” value was found to be 0.0068 ± 0.0039.

In the case of UAGUGAGUCACCUUCUCUCUGAGAUUAACA, the “pre-steady-state target cleavage rate” value amounted to 0.0118 ± 0.0043.

For UAGUGUGUCACCAACUCUGAGAGAUUUUGA, the “pre-steady-state target cleavage rate” value turned out to be 0.00551 ± 0.0041.

As to UAGUCUGUCACCUUCUCUGAGAGGUUAACA, the “pre-steady-state target cleavage rate” value amounted to 0.198 ± 0.025.
